Bioassay records (PubChem BioAssay)
The list is not random: actives were taken first. Their share in the collection is about 0.74%.
APEX1 inh: qHTS Assay for Inhibitors of the Human Apurinic/apyrimidinic Endonuclease 1 (APE1); DNA repair nuclease/redox regulator APEX1 (Homo sapiens), P27695; recombinant APE1, TAMRA/BHQ-2 abasic DNA cleavage fluorescence; Potency, µM (highest dose often 65.8 µM), usual class: inhibitors; 350,000 tested, 0.35% active; AID 2517, 2012; note: nearly all actives have a fitted effect of over 55% in size
Target sequence (P27695 whole entry, looked up): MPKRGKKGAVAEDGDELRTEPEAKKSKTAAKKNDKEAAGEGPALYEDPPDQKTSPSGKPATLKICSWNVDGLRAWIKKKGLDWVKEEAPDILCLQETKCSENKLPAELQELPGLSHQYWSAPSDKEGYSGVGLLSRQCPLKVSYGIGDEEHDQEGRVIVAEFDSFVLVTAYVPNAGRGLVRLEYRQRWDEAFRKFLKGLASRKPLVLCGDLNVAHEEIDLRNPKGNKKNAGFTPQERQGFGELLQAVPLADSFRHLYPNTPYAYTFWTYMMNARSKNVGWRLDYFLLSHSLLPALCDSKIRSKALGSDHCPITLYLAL
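Readout is kinetic fluorescence (ex 525, em 598 nm) from cleavage of 50 nM TAMRA/BHQ-2 THF abasic duplex by 0.75 nM APE1, compound added 15 min beforehand at RT.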
Tb PGK inh: qHTS Assay to Find Inhibitors of Phosphoglycerate Kinase; Phosphoglycerate kinase, glycosomal (Trypanosoma brucei brucei), P07378; PGK/GAPDH coupled, Kinase-Glo luminescence, 60 min; Potency, µM (highest dose often 57.5 µM), most hits filed as inhibitors; 380,000 tested, 0.043% active; note: nearly all actives have a fitted effect of over 60% in size
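Recombinant glycosomal PGK reaction used 1,3-bisphosphoglycerate generated in-well by GAPDH (100nM final) in 100mM TEA pH 7.6, 5mM MgCl2, 0.01% Tween-20. After 60 minutes at room temperature, ATP was read by Kinase-Glo Plus luminescence end-point.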
BLM helicase inh: qHTS Assay for Inhibitors of Bloom's syndrome helicase (BLM). RecQ-like DNA helicase BLM (Homo sapiens), P54132. recombinant BLM DNA unwinding, fluorescence dequenching. Potency, µM (titrated, usually from 56.1 µM), most hits filed as inhibitors. 350,000 tested, 0.2% active; note: nearly all actives have a fitted effect of over 35% in size
RECQ1 helicase: qHTS Assay for Inhibitors of RecQ-Like Dna Helicase 1 (RECQ1). ATP-dependent DNA helicase Q1 (Homo sapiens), P46063. RECQ1 DNA unwinding, red fluorescence kinetic read. Potency, µM (highest dose often 57.3 µM), hits mostly inhibitors. 240,000 tested, 0.54% active; note: nearly all actives have a fitted effect of over 30% in size
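RECQ1T1 50 nM; forked duplex (20 bp + 30-nt ss tails) 200 nM, ATP 2 mM final; pH 8.0, 2 mM MgCl2, 2.5 ug/ml poly(dI-dC); 15 min compound preincubation; discontinuous kinetic read over 2 h at RT.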
FEN1 inh-1: qHTS Assay for the Inhibitors of Human Flap endonuclease 1 (FEN1) | P39748 | Recombinant FEN1 flap cleavage, fluorescence, 15 min | Potency, µM (doses to about 114 µM), actives largely listed as inhibitors | 390,000 tested, 0.35% active | AID 588795, 2011; note: nearly all actives have a fitted effect of over 65% in size
Target sequence (P39748 whole entry, looked up): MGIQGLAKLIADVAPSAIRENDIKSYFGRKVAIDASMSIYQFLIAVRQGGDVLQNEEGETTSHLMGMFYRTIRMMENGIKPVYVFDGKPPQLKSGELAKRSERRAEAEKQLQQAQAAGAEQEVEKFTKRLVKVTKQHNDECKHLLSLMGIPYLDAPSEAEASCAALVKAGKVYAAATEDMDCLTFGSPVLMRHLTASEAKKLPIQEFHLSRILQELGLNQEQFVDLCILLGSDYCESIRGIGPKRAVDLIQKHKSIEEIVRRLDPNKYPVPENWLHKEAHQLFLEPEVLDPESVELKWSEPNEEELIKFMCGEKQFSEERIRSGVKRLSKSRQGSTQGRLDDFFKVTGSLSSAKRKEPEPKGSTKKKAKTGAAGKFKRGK
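Concentration–response screening of FEN1 (10 nM): 15 min compound preincubation at room temperature, reaction started with 50 nM substrate and read at 0 and 15 min. Corrected, normalized data were fitted by a four-parameter Hill equation.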
FEN1 inh-2: qHTS Assay for the Inhibitors of FEN1: Confirmatory Assay for Cherry-picked Compounds; shares compounds with FEN1 inh-1; FEN1 flap cleavage, TAMRA/BHQ2 fluorogenic DNA substrate; Potency, µM, hits mostly inhibitors; 880 tested, 79% active; note: nearly all actives have a fitted effect of over 60% in size
Hits are given with their value; – = inactive; ? = inconclusive; · = not tested or not shown; [ ] = another dose, or the depositor's remark. Calls come from the whole dose curve; as a rule, active = well fitted curve in the direction sought with a large enough effect; inconclusive = small, poorly fitted or top-dose-only effect, or another doubt; inactive = no such curve, though single readings can be large; an effect the other way counts as inactive or inconclusive.

SMILES | APEX1 inh | Tb PGK inh | BLM helicase inh | RECQ1 helicase | FEN1 inh-1 | FEN1 inh-2
COc1ccccc1CNC(=O)COC(=O)c1ccc([N+](=O)[O-])o1 | ? | – | · | · | ? | 30
CCC(Sc1nc(-c2ccccc2)c(C#N)c(=O)[nH]1)C(=O)Nc1nnc(C)s1 (stereo not given) | – | – | – | – | ? | 48
C#CCOCCOCCOCCNc1nc(N2CCN(C(=O)[C@H](CCCN=C(N)N)n3cc(C(N)[C@@H](C)CC)nn3)CC2)nc(N2CCN(C(=O)[C@H](CC(N)=O)n3cc([C@@H](N)C(C)C)nn3)CC2)n1 (stereo not given in full) | – | – | · | · | – | ·
CNc1ccc2c3c(cccc13)C(=O)N(C)C2=O | – | – | – | · | ? | ?
O=C(O)c1ccccc1NS(=O)(=O)c1ccc(N/N=C/c2cccc(O)c2O)c([N+](=O)[O-])c1 | · | 8.9µM | · | · | 40µM | 48
O=C(NCC1COc2ccccc2O1)c1ccc(NC(=O)C2CCCO2)cc1 (stereo not given) | – | – | – | – | – | ·
CC(OC(=O)c1ccc([N+](=O)[O-])o1)C(=O)NC1CCCCC1C (stereo not given) | – | – | · | · | 13µM | 6
COc1ccc(C(=O)Nc2nc3c(s2)CCc2cc(OC)ccc2-3)cc1 | · | · | – | · | – | ·
Nc1ccc2nc(-c3cccc(-c4nc5ccc(N)cc5[nH]4)c3)[nH]c2c1 | – | – | ? | · | ? | 38
CC(Cc1c[nH]c2ccccc12)NC(=O)OCCCl (stereo not given) | – | – | – | – | – | ·
CC(C)n1cc(/C=C2/SC(=O)N(CC(=O)N3CCCC3)C2=O)c2ccccc21 | – | – | – | – | – | ·
CC(C)NC(=O)c1cc(-n2cnnc2)ccc1Cl | – | – | – | – | – | ·
COc1cc2c(oc(=O)c3cc(C)cc(OC)c32)c2c(C3OC(C)C(O)C(C)(O)C3O)ccc(O)c12 (stereo not given) | · | – | · | · | 3.5µM | 0.85
Cc1cccc(OCC(=O)NCC(=O)N/N=C/c2c(C)[nH]c3ccccc23)c1 | – | – | – | – | – | ·
Cc1cc(C(=O)O)ccc1-c1ccc(/C=C2\NC(=O)N(Cc3ccccc3Cl)C2=O)o1 | – | ? | – | – | ? | ·
COc1cccc(-c2nc(N3CCN(C)CC3)c3ccccc3n2)c1O | ? | – | – | – | 50µM | 38
CCN(CC)CCOc1ccc2c(c1)C(=NO)c1cc(OCCN(CC)CC)ccc1-2 | – | – | – | – | 13µM | 8.5
CCOC(=O)C1CCN(C(=O)COC(=O)c2ccc([N+](=O)[O-])o2)CC1 | – | – | · | · | ? | 11
Cc1nc(SCC(=O)NCC2COc3ccccc3O2)c2c(C)c(C)sc2n1 (stereo not given) | – | – | · | · | – | ·
CCCCN1C(=O)/C(=C/C=C2\Oc3ccccc3N2CC)SC1=S | – | – | – | – | ? | ·
CNc1c2cccc(C)c2nc2c(C(=O)NCCN(C)C)cccc12 | · | – | · | · | 2.8µM | 2.7
O=C(Nc1ccc(N2CCOCC2)cc1)c1ccc2nc(-c3ccco3)c(-c3ccco3)nc2c1 | – | – | – | – | – | ·
O=C(CSc1nc(-c2ccc(F)cc2)nc2c1Cc1ccccc1O2)Nc1cccc(C(=O)O)c1 | 3µM | ? | ? | ? | ? | 27
COc1ccc(C2C=C(c3ccccc3)Nc3nc(CCCO)nn32)cc1 (stereo not given) | – | – | – | – | – | ·
O=C(c1cccc(C(=O)N2CCN(c3ncccn3)CC2)c1)N1CCN(c2ncccn2)CC1 | – | – | – | – | – | ·
SMILES | APEX1 inh | Tb PGK inh | BLM helicase inh | RECQ1 helicase | FEN1 inh-1 | FEN1 inh-2
O=C(CSc1nnc(-c2ccco2)o1)c1ccc[nH]1 | – | – | ? | – | – | ?
c1nc(NCCCN2CCCCC2)c2cc(-c3ccc4c(c3)OCO4)ccc2n1 | · | · | · | · | · | 34
Cc1cc(C)c2c(N)c3cccc(C)c3nc2n1 | ? | – | – | – | 25µM | 15
NC(=O)C(c1ccccn1)c1ncc(C(F)(F)F)cc1Cl (stereo not given) | – | – | – | – | – | ·
Cc1nc(/N=C(\N)NC(=O)c2ccccc2)nc2ccccc12 | – | – | – | – | – | ·
COc1ccc(-c2cn3c(n2)sc2cc(C(=O)NCCCN4CCCCCC4)ccc23)cc1 | · | – | – | · | – | 38
O=C(/C=C/c1ccco1)NC(=S)Nc1cccc(-c2nc3ccccc3o2)c1 | – | – | ? | – | – | ?
Cc1ccc(CS(=O)Cc2ccc(C(=O)N3CCN(c4ccc(F)cc4)CC3)o2)cc1 (stereo not given) | – | – | – | · | – | ·
Cc1ccc2nc3c(cc(C(=O)NCc4ccco4)c(=N)n3C3CCCC3)c(=O)n2c1 | – | · | – | · | · | ·
COc1cccc(-n2c(C)c3c(OC)cccc(=O)c3c2C)c1 | – | – | – | – | – | ·
CCCc1c(C)[nH]c2ccc(C(=O)O)cc2c1=S | 22µM | ? | – | 14µM | 45µM | 43
COc1ccc(-n2c(=O)c3ccccc3n(CC(=O)NC3CCCCC3)c2=O)cc1OC | – | – | – | – | – | ·
N#CNC(=O)c1ccc(-n2cccc2/C=C2\NC(=O)N(CC(=O)Nc3ccc(F)cc3)C2=O)cc1 | · | · | · | · | · | 34
NCCCC[C@H]1CN=C(N)N1CCc1cccc2ccccc12 | · | – | · | · | – | ·
CCc1ccc(C(=O)c2cn(CC(=O)Nc3ccc4c(c3)OCO4)c3ccc(OC)cc3c2=O)cc1 | · | – | 14µM | · | 32µM | 67
Cc1ccc(C(=O)OC(C)C(=O)NC2CCCCC2C)s1 (stereo not given) | – | – | · | · | – | ·
CN(C)c1ccc(C=C2SC(=S)NC2=O)cc1 | · | – | · | · | – | ?
O=C(CSc1nc(-c2ccccc2)nc2ccc(F)cc12)Nc1ccc(C(=O)O)cc1 | – | – | – | – | ? | 60
COc1ccc(CN2C(=O)/C(=C/c3ccc(-c4ccc(Cl)c(C(=O)O)c4)o3)SC2=S)cc1 | ? | · | – | – | · | ·
O=c1cc(-c2ccc(O)cc2)oc2c1ccc1ccccc12 | – | – | · | · | – | ·
COc1ccc(-c2cn3c(n2)sc2cc(C(=O)NCCCN4CCCCC4)ccc23)cc1 | · | – | – | · | – | 67
Cc1ccc(Cl)cc1NC(=O)CSc1sc2c(O)cc(=O)[nH]c2c1C#N | –[12.4 µM] | – | – | · | ? | ·
Cc1ccc(C)c(N2CCN(c3nc4ccc(C(=O)c5ccccc5)cc4n4cnnc34)CC2)c1 | · | – | – | · | – | ·
O=c1c2ccccc2nc2sc(Nc3cccc(N4CCNCC4)c3)nn12 | · | · | · | · | · | 34
Cc1ccn2c(=O)cc(COc3ccc(NC(=O)C(C)(C)C)cc3)nc2c1 | · | – | – | · | – | ·
COc1ccc(S(=O)(=O)NC2CCCCCC2)c(OC)c1 | – | – | – | · | – | ·
